GPR151 ag – activators of human GPR151, primary screen, cell-based, PathHunter beta-arrestin, luminescence. G-protein coupled receptor 151 (Homo sapiens), Q8TDV0. PathHunter beta-arrestin GPR151 cells. activation, % at 11.2 µM. actives 1% (n = 650,000). AID 1508602, 2020; in the data active = activation above about 4.9%
Target sequence (Q8TDV0 whole entry, looked up): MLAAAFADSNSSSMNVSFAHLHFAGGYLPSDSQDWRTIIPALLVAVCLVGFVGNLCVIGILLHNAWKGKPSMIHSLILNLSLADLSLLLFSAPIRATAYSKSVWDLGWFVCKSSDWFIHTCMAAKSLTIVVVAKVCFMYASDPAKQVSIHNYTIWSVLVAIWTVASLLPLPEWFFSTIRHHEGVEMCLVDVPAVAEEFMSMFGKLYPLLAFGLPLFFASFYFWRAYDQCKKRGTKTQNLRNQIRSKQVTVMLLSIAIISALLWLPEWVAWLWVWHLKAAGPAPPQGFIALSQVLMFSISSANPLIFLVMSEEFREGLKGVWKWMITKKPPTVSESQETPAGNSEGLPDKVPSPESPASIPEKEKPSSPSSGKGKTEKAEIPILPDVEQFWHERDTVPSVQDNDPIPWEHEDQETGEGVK
TEAD-YAP inh – TEAD-YAP interaction inhibition, primary screen, TEAD-YAP interaction inhibitor project, luminescence, HEK-TIYL cells | TEAD-Gal4/YAP UAS-luciferase luminescence | inhibition, % at 9.12 µM | actives 1.4% (n = 640,000) | AID 1259422, 2018; in the data active = inhibition above about 32%
MITF inh – MITF inhibitors, primary screen, biochemical, AlphaScreen, human; Microphthalmia-associated transcription factor (Homo sapiens), O75030; AlphaScreen MITF homodimerization, bead proximity signal; inhibition, % at 2.6 µM; actives 0.91% (n = 650,000); in the data active = inhibition above about 50%
FBW7 act – FBW7 E3 ligase activators, primary screen, biochemical, AlphaScreen, human; actives 0.13% (n = 650,000); AlphaScreen FBW7–phospho-cyclin E peptide binding, activator screen; AID 1259310, 2017; F-box/WD repeat-containing protein 7 (Homo sapiens), Q969H0; normalized activity (activation), % at 26.1 µM; in the data active = normalized activity above about 1.9%;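 note: purified mutant Fbw7 with reduced substrate affinity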
GPR151 confirm – GPR151 activators, triplicate retest, confirmation, cell-based, PathHunter beta-arrestin, luminescence | AID 1508609, 2020 | GPR151 PathHunter beta-arrestin cells, 90 min; % of EA-reagent control over plate median | shares compounds with GPR151 ag | activation, % at 11.2 µM | 6,700 tested, under 10 active;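 active = mean percent activation across replicates above the confirmation screen cutoff of 4.91%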
GPR119 counter – GPR119 activators in beta-arrestin cells, counter-screen for GPR151 activator project, cell-based, PathHunter beta-arrestin, luminescence, triplicate. actives 0.3% (n = 6,700). shares compounds with GPR151 ag. 90 min; 0 = compound-well median, 100 = enzyme-acceptor control. activation, % at 11.2 µM;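 active = mean percent activation in the counterscreen above 29.09%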;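 note: counterscreen on off-target GPR119 to flag nonselective hits from the GPR151 activator screen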
Hits are given with their value; - = inactive; . = no result shown. Compounds with a hit are over-represented: about 3.5% of the library has one in this group of screens.

SMILES	GPR151 ag	TEAD-YAP inh	MITF inh	FBW7 act	GPR151 confirm	GPR119 counter
CN1C(C(=O)c2ccccc2)=C(N)c2ccccc2S1(=O)=O	-	-	-	-	.	.
CN1CCN(CCCOc2ncc(Nc3ncc(-c4ccc(C(F)(F)F)c(F)c4)nc3C(N)=O)cn2)CC1	6.9	.	.	.	-	-
O=C(Cn1cccn1)NCc1ccc(OCc2ccccc2)cc1	-	-	-	-	.	.
Cc1ccc(-n2c(CNS(C)(=O)=O)nnc2SCc2ccc(F)cc2)cc1	4.9	-	-	-	-	-
COc1ccc(CN2CCN(Cc3cccn3C)CC2)c(OC)c1OC	-	-	-	-	.	.
Cc1cccc2sc(NC(=O)/C=C\C(=O)O)nc12	6.8	-	-	-	-	-
CC(=O)Oc1cccc(/C=C2/C(=O)NN(c3ccc(C)c(C)c3)C2=O)c1	5.0	-	-	-	-	-
CN(C(=O)c1ccc(F)cc1)c1ccccc1C(=O)NCc1ccccc1	9.0	-	-	-	-	-
COc1ccc2nc(SCC(=O)Nc3cc4oc5ccccc5c4cc3OC)[nH]c2c1	-	-	-	-	.	.
CCOC(=O)c1c(NC(=O)CSc2nc3ccccc3[nH]2)sc2c1CCCC2	6.3	-	-	-	-	-
COc1cccc(C(=O)N2CCN(C(=O)c3ccccc3F)CC2)c1OC	-	-	-	-	.	.
COc1ccccc1C1N(c2ccc(C)cc2)CCN1c1ccc(C)cc1	-	-	-	-	.	.
Cc1ccc(C(=O)Nc2sc3c(c2C(=O)Nc2ccc(Cl)cc2)CCC(C)C3)cc1 (centres undefined)	-	-	-	-	.	.
CC(Cc1ccccc1)NC(=O)CO/N=C/c1ccccc1O (centres undefined)	-	-	-	-	.	.
CCCCNCCOCCOc1c(C)cccc1Cl	-	-	-	-	.	.
CC(=O)Nc1ccc(NS(=O)(=O)c2cc(C(C)(C)C)cc(C)c2C)cc1	6.4	-	-	-	-	-
Cc1cc(OCC(=O)Nc2cccc(F)c2)ccc1Br	-	-	-	-	.	.
Cc1ccc(CN2CCNC(=O)C2CC(=O)N(C)Cc2csc(C)n2)o1 (centres undefined)	-	-	-	-	.	.
CCOC(=O)c1sc2ncn(/N=C/N(C)C)c(=O)c2c1C	7.1	-	-	-	-	-
CC(C)CC(NCCC(O)c1ccccc1)C(=O)O (centres undefined)	8.3	-	-	-	-	-
Cc1c(Cl)cccc1N=Cc1nc(-c2ccc(Cl)cc2)oc1O	-	-	-	-	.	.
O=C(NCc1cccnc1)c1ccc2nc(Nc3ncccn3)sc2c1	-	-	-	-	.	.
Cc1ccc(N(CCCN2C(=O)c3cccc4cccc(c34)C2=O)C(=O)c2ccc(-c3ccccc3)cc2)cc1	-	-	-	-	.	.
CCOc1ccccc1C(=O)Nc1ccc2c(c1)N(CCOC)CCC2	9.4	-	-	-	-	-
CC(=O)N1CCc2c(sc(NC(=O)c3ccc(S(=O)(=O)N4CCCC(C)C4)cc3)c2-c2nc3ccccc3s2)C1 (centres undefined)	-	-	-	-	.	.
SMILES	GPR151 ag	TEAD-YAP inh	MITF inh	FBW7 act	GPR151 confirm	GPR119 counter
CCN1CCN(c2nc3c(c(=O)n(C)c(=O)n3C)n2CCSc2ncccn2)CC1	8.0	-	-	-	-	-
COC(=O)c1cc(-c2ccccc2)n(CC(=O)O)c1C	5.5	-	-	-	-	-
O=C(Nc1ccccc1F)N1CCC(CN2CCOCC2)CC1	-	-	-	-	.	.
Cc1ccccc1C1Nc2ccccc2S(=O)(=O)N1 (centres undefined)	-	-	-	-	.	.
Cc1cccc(NC(=O)c2cc(-c3ccccc3Cl)nc3ccccc23)c1	-	-	-	-	.	.
CN(Cc1nnc(-c2ccccc2)o1)Cc1cc(-c2ncccn2)ccc1O	10.8	-	-	-	-	-

From PubChem BioAssay
